According to PubChem BioAssay (Tox21):
Several values for one entry are separate records, joined by “and”; a condition that tells them apart may be missing. Equal entries are not always repeated. Records with an inconclusive call do not appear. Entries that show only a call come without a potency. Activity calls are given as the source filed them. Unless noted, calls come from the whole dose curve; as a rule, active = well fitted curve in the direction sought with a large enough effect in the repeat runs; inconclusive = weak or mixed curves; inactive = no such curve, though single readings can be large; an effect the other way counts as inactive or inconclusive.

Tests used:
[1] = qHTS assay to identify small molecule antagonists of the thyroid receptor (TR) signaling pathway - cell viability counter screen (AID 743064); note: nearly all actives have a fitted effect of over 50% in size
How it was run: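 Compounds were tested on GH3.TRE-Luc cells in the presence of T3 at 1 nM final. Following 23.5 h at 37 °C, cell viability was quantified by CellTiter-Fluor.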

[2] = qHTS assay to identify small molecule antagonists of the thyroid receptor (TR) signaling pathway (AID 743065); note: nearly all actives have a fitted effect of over 55% in size
How it was run: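 Antagonism measured as loss of luciferase signal in GH3 cells stably carrying a TRE-luciferase reporter, co-treated with compound and T3 (1 nM final) for 23.5 h at 37 C. Viability was read in the same well by CellTiter-Fluor.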

[3] = test system: thyroid hormone receptor (rat, GH3 cells); assay: qHTS assay to identify small molecule agonists of the thyroid receptor (TR) signaling pathway (AID 743066; calls by dose curve)
[4] = target: Estrogen receptor (Homo sapiens) (UniProt P03372); assay: qHTS assay to identify small molecule antagonists of the estrogen receptor alpha (ER-alpha) signaling pathway (AID 743069; active = well fitted curve in the direction sought with a large enough effect in the signal ratio in the repeat runs, not every such curve was filed as active; the % refers to the signal ratio)
How it was run: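 Compound effects are measured against 17beta-estradiol stimulation in HEK293 cells with a UAS-controlled beta-lactamase reporter for ER-alpha. Exposure lasts 18 hr at 37C; LiveBLAzer B/G FRET substrate follows for 2 hr at room temperature.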

[5] = qHTS assay to identify small molecule antagonists of the estrogen receptor alpha (ER-alpha) signaling pathway - cell viability counter screen (AID 743074; calls by dose curve;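 note: HEK293 cells carrying ER-alpha-UAS-bla reporter stimulated with 17beta-estradiol; nearly all actives have a fitted effect of over 45% in size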)
[6] = target: Estrogen receptor (Homo sapiens) (UniProt P03372); assay: qHTS assay to identify small molecule agonists of the estrogen receptor alpha (ER-alpha) signaling pathway (AID 743075; calls by dose curve)
[7] = target: Estrogen receptor (Homo sapiens) (UniProt P03372); assay: qHTS assay to identify small molecule agonists of the estrogen receptor alpha (ER-alpha) signaling pathway using the BG1 cell line (AID 743079); settings: BG1Luc4E2 cells, ERE-luciferase agonist, 22 h; activation: at 70.3 µM (top of the series) unless noted; note: nearly all actives have a fitted effect of over 20% in size; note: potency is the fitted concentration of half-maximal effect
[8] = qHTS assay to identify small molecule antagonists of the estrogen receptor alpha (ER-alpha) signaling pathway using the BG1 cell line (AID 743080; calls by dose curve;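 note: BG1 cells stimulated with 17beta-estradiol alongside compound; nearly all actives have a fitted effect of over 25% in size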)
How it was run: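 Luciferase inhibition measured with ONE-Glo after 30 min at RT in BG1Luc4E2 cells given test compounds and 17beta-estradiol for 21.5 h at 37 C; CellTiter-Fluor viability read in the same wells beforehand.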

[9] = qHTS assay to identify small molecule antagonists of the estrogen receptor alpha (ER-alpha) signaling pathway using the BG1 cell line - cell viability counter screen (AID 743081);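 note: compound given together with 17beta-estradiol as the ER stimulus; nearly all actives have a fitted effect of over 45% in size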
Aromatase (Homo sapiens) = Aromatase (Homo sapiens) (UniProt P11511); assay: qHTS assay to identify aromatase inhibitors (AID 743083); note: nearly all actives have a fitted effect of over 55% in size
[10] = qHTS assay to identify aromatase inhibitors - cell viability counter screen (AID 743084);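 note: cells stimulated with testosterone during compound exposure; nearly all actives have a fitted effect of over 55% in size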
[11] = target: Aryl hydrocarbon receptor (Homo sapiens) (UniProt P35869); assay: qHTS assay to identify small molecule that activate the aryl hydrocarbon receptor (AhR) signaling pathway (AID 743085); note: nearly all actives have a fitted effect of over 15% in size; note: potency is the fitted concentration of half-maximal effect;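 for activation: HG2L7.5c1 human HepG2 liver cells with stably integrated DRE-driven firefly reporter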
How it was run: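 24 h compound exposure, 37C, HepG2-derived HG2L7.5c1 cells with DRE-responsive luciferase. Readouts: fluorescence viability, then luminescence at room temperature after 30 min.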

[12] = qHTS assay to identify small molecule that activate the aryl hydrocarbon receptor (AhR) signaling pathway - cell viability counter screen (AID 743086);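 note: HepG2 liver cells carrying the AhR DRE luciferase reporter; nearly all actives have a fitted effect of over 45% in size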
How it was run: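 Cytotoxicity counter screen: CellTiter-Fluor signal (30 min, 37 C) in 4000 HepG2 cells/well carrying the DRE-luciferase reporter, following 24 h compound exposure at 37 C.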

[13] = qHTS assay to identify small molecule antagonists of the peroxisome proliferator-activated receptor gamma (PPARg) signaling pathway - cell viability counter screen (AID 743194); settings: Potency: co-treated with 50 nM rosiglitazone unless noted; note: nearly all actives have a fitted effect of over 55% in size
How it was run: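 Viability was measured as CellTiter-Glo luminescence in GeneBLAzer PPARg UAS-bla HEK293H cells. These cells had been exposed 17 h at 37 C to compounds together with rosiglitazone at 50 nM final, with the beta-lactamase readout taken in the same wells.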

[14] = qHTS assay for small molecule agonists of the antioxidant response element (ARE) signaling pathway (AID 743202; active = well fitted activation curve with a large enough effect in the signal ratio in the repeat runs, not every such curve was filed as active; the % refers to the signal ratio)
How it was run: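 An ARE-responsive beta-lactamase gene stably integrated in HepG2 cells serves as reporter. After 5 h plating and 16 h compound incubation at 37 C, fluorescence of the B/G FRET substrate was measured.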

[15] = qHTS assay for small molecule agonists of the antioxidant response element (ARE) signaling pathway - cell viability counter screen (AID 743203; calls by dose curve; note: nearly all actives have a fitted effect of over 55% in size)
How it was run: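 HepG2 cells carrying ARE-driven beta-lactamase; 2,000 cells/well; 5 hrs plating; compound pinned from DMSO; 16 hrs 37C/5% CO2; CellTiter-Glo added; 30 min RT; luminescence.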

[16] = qHTS assay for small molecule activators of the heat shock response signaling pathway - cell viability counter screen (AID 743209); note: nearly all actives have a fitted effect of over 50% in size
How it was run: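 Luminescence from CellTiter-Glo, added after the beta-lactamase FRET read, gave the viability signal. Cells were HSE-bla HeLa treated with DMSO-dissolved compounds for 5 h at 37 C following overnight plating.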

[17] = qHTS assay for small molecule activators of the heat shock response signaling pathway (AID 743210; active = well fitted activation curve with a large enough effect in the signal ratio in the repeat runs, with a control signal flat, not every such curve was filed as active; the % refers to the signal ratio;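 note: HeLa cells with beta-lactamase reporter driven by heat shock elements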)
How it was run: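 In HSE-bla HeLa cells, 5 h compound incubation (37 C) precedes addition of LiveBLAzer B/G substrate; after 2.5 h at room temperature, fluorescence intensity indicates reporter induction.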

[18] = target: Peroxisome proliferator-activated receptor gamma (Homo sapiens) (UniProt P37231); assay: qHTS assay to identify small molecule agonists of the peroxisome proliferator-activated receptor gamma (PPARg) signaling pathway (AID 743094; active = well fitted activation curve with a large enough effect in the signal ratio in the repeat runs, not every such curve was filed as active; the % refers to the signal ratio)
How it was run: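 Beta-lactamase FRET fluorescence was the read-out after a 1 h room-temperature substrate step, following 17 h compound treatment at 37C of HEK293H cells expressing a UAS-driven bla reporter responsive to PPARg.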

[19] = target: Peroxisome proliferator-activated receptor gamma (Homo sapiens) (UniProt P37231); assay: qHTS assay to identify small molecule antagonists of the peroxisome proliferator-activated receptor gamma (PPARg) signaling pathway (AID 743191; calls by dose curve; note: nearly all actives have a fitted effect of over 30% in size)
How it was run: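 Beta-lactamase reporter under UAS control in HEK293H PPARg-bla cells; compound treatment 17 h at 37C. Read-out: fluorescence intensity after 1 h room-temperature incubation with LiveBLAzer B/G FRET substrate.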

Peroxisome proliferator-activated receptor gamma (Homo sapiens), sequence (P37231 whole entry, looked up): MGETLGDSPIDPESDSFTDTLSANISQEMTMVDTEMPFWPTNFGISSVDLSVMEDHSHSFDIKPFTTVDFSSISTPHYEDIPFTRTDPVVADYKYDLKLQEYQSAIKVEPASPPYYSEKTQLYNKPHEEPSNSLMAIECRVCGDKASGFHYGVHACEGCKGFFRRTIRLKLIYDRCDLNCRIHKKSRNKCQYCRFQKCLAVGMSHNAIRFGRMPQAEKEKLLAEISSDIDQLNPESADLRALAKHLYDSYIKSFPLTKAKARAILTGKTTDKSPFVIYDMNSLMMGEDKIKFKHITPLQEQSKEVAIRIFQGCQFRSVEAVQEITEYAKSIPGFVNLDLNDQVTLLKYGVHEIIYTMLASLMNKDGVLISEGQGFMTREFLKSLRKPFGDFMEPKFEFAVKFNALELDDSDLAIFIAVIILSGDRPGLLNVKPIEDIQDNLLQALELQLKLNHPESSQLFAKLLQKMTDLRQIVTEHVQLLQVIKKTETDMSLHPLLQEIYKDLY
Estrogen receptor (Homo sapiens), sequence (P03372 whole entry, looked up): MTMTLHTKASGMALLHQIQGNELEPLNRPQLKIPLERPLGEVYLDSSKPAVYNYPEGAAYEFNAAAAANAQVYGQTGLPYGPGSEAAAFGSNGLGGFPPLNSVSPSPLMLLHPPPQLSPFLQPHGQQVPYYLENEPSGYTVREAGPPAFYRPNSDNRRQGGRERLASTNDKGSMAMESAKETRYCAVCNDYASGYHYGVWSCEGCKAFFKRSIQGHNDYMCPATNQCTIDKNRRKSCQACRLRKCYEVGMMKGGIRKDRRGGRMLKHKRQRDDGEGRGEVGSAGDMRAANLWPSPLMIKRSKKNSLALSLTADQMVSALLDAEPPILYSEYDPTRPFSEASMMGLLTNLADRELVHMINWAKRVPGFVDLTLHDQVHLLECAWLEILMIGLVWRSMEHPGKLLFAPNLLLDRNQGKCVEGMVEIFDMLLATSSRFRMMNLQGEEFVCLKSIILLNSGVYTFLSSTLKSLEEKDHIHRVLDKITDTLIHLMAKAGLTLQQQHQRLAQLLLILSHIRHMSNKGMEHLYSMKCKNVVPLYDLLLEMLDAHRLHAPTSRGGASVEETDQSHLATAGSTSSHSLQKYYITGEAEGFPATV
Aromatase (Homo sapiens), sequence (P11511 whole entry, looked up): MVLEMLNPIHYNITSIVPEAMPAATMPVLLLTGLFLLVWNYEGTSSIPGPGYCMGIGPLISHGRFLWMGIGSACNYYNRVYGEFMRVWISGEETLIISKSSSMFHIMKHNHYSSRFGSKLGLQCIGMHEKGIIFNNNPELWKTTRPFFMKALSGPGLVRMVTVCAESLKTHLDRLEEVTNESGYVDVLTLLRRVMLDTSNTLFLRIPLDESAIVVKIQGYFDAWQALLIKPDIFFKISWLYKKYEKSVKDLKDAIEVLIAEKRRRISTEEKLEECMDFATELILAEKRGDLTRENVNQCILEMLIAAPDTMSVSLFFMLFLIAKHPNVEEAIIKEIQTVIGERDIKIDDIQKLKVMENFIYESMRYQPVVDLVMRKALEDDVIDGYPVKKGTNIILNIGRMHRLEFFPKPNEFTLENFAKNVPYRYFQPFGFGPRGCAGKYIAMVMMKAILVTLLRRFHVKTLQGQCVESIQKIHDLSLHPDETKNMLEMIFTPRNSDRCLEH
Aryl hydrocarbon receptor (Homo sapiens), sequence (P35869 whole entry, looked up): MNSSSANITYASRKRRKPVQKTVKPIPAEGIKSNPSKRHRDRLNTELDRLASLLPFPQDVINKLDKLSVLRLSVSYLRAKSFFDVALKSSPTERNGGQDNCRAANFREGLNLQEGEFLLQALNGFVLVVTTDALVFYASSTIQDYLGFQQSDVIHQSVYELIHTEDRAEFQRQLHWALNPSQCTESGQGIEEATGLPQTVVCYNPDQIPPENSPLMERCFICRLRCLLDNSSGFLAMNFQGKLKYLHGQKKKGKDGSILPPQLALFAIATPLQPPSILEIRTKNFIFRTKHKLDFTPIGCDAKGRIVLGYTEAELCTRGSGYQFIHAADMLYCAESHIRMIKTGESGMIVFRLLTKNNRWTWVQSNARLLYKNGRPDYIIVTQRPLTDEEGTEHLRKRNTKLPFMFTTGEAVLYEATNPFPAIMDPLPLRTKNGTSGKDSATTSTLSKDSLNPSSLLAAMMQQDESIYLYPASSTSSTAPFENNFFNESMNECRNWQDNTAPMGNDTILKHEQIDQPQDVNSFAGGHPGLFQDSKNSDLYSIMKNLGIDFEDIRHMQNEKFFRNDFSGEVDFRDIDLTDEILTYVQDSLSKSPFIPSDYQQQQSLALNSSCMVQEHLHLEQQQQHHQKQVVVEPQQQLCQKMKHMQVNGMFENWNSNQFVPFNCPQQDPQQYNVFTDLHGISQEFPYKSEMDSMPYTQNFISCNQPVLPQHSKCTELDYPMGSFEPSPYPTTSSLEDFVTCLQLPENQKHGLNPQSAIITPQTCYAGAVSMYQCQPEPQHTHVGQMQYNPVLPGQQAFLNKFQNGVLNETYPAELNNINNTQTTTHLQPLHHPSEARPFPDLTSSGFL

Structure (SMILES)	Potency [1]	Potency [2]	Potency [3]	Potency [4]	Potency [5]	Potency [6]	Potency [7]	Potency [8]	Potency [9]	Potency (Aromatase (Homo sapiens))	Potency [10]	Potency [11]	Potency [12]	Potency [13]	Potency [14]	Potency [15]	Potency [16]	Potency [17]	Potency [18]	Potency [19]
ClC(Cl)(Cl)c1ccccc1	inactive	inactive	inactive	inactive	inactive	inactive	inactive	inactive	inactive	inactive	inactive	inactive	inactive	inactive	inactive	inactive	inactive	inactive		
CCCCOC(=O)COC(=O)c1ccccc1C(=O)OCCCC	inactive	inactive	inactive	inactive	inactive	inactive	inactive	inactive	inactive	inactive	inactive	inactive	inactive	inactive	inactive	inactive	inactive	inactive	inactive	inactive
CSc1nc(NC(C)C)nc(NC(C)C)n1	inactive	inactive	inactive	inactive	inactive	inactive	inactive	inactive	inactive	inactive	inactive	inactive	inactive	inactive		inactive	inactive	inactive	inactive	
CN(C)P(=O)(N(C)C)N(C)C	inactive	inactive	inactive	inactive	inactive	inactive	inactive	inactive	inactive	inactive	inactive	inactive	inactive	inactive	inactive	inactive	inactive	inactive	inactive	
C=C(C)C#N	inactive	inactive	inactive	inactive	inactive	inactive	inactive	inactive	inactive	inactive	inactive	inactive		inactive	inactive	inactive	inactive	inactive		
CCC/C=N/O	inactive	inactive	inactive	inactive	inactive	inactive	inactive	inactive	inactive	inactive	inactive	inactive	inactive	inactive	inactive	inactive	inactive	inactive	inactive	
CC1=C(C(=O)Nc2ccccc2)SCCO1	inactive	inactive	inactive	inactive	inactive	inactive	31.1 µM (active) and 27.3 µM (active)		inactive	inactive	inactive	27.8 µM (active) and 24.3 µM (active)	inactive	inactive	inactive	inactive	inactive	inactive	inactive	inactive
CCCCOCC1CO1 (stereo not given)	inactive	inactive	inactive	inactive	inactive	inactive	inactive	inactive	inactive	inactive	inactive	inactive		inactive	inactive	inactive	inactive	inactive	inactive	inactive
CCC1(c2ccc(N)cc2)CCC(=O)NC1=O (stereo not given)	inactive	inactive	inactive	inactive	inactive	inactive	inactive	inactive	inactive		inactive	inactive	inactive	inactive		inactive	inactive	inactive	inactive	
O=C(O)CF	inactive	inactive	inactive	inactive	inactive	inactive	inactive	inactive	inactive	inactive	inactive	inactive	inactive	inactive	inactive	inactive	inactive		inactive	
CCOP(=S)(OCC)SCSC(C)(C)C	inactive	inactive	inactive	inactive	inactive	inactive	inactive	inactive	inactive	inactive	inactive	inactive	inactive	inactive	inactive	inactive	inactive	inactive	inactive	
CCOC(=O)c1ccccc1N	inactive	inactive	inactive	inactive	inactive	inactive	inactive	inactive	inactive	inactive	inactive	inactive		inactive	inactive	inactive	inactive	inactive	inactive	
CCOS(=O)(=O)OCC	inactive	inactive	inactive	inactive	inactive	inactive	inactive	inactive	inactive	inactive	inactive	inactive	inactive	inactive	inactive	inactive	inactive		inactive	inactive
